Bead autofluor: flagged as autofluorescent in microsphere protease counterscreen. fluorescence intensity (no concentration beside the values). hit rate 3.1% among 360,000. AID 624483. compound autofluorescence counterscreen, microsphere flow cytometry; hits give high values; in the data active = fluorescence intensity above about 16000; inconclusive = no clear call, values can overlap the other calls
BoNT F protease: inhibitors of Botulinum neurotoxin F light chain protease; inhibition, % at 10 µM; Multiplex microsphere protease cleavage assay, flow cytometry; AID 588497; hit rate 0.22% among 360,000; in the data active = inhibition above about 35%, passing the limit was not always enough; inconclusive = no clear call, values can overlap the other calls; note: plate controls were buffer without enzyme for full effect and enzyme alone for no effect
BJeLR lethal: BJeLR cell viability loss | BJeLR (HRASV12) viability, CellTiter-Glo ATP luminescence, 48 h | inhibition, % (test concentration not listed) | hit rate 0.17% among 300,000 | AID 1554; in the data active = inhibition above about 50%; inconclusive = no clear call, values can overlap the other calls
SARS 3CLpro inh: SARS-CoV 3CLpro protease inhibition | inhibition, % at 6 µM | hit rate 0.14% among 290,000 | P0C6X7 | recombinant SARS-CoV 3CLpro, quenched FRET peptide cleavage; in the data active = inhibition above about 12%
Anthrax LF prot: inhibitors of Bacillus anthracis lethal factor protease | P15917 | inhibition, % at 10 µM | multiplex microsphere protease cleavage assay, LF | hit rate 0.12% among 360,000; note: plate controls were buffer without enzyme for full effect and enzyme alone for no effect
Target sequence (P15917 whole entry, looked up): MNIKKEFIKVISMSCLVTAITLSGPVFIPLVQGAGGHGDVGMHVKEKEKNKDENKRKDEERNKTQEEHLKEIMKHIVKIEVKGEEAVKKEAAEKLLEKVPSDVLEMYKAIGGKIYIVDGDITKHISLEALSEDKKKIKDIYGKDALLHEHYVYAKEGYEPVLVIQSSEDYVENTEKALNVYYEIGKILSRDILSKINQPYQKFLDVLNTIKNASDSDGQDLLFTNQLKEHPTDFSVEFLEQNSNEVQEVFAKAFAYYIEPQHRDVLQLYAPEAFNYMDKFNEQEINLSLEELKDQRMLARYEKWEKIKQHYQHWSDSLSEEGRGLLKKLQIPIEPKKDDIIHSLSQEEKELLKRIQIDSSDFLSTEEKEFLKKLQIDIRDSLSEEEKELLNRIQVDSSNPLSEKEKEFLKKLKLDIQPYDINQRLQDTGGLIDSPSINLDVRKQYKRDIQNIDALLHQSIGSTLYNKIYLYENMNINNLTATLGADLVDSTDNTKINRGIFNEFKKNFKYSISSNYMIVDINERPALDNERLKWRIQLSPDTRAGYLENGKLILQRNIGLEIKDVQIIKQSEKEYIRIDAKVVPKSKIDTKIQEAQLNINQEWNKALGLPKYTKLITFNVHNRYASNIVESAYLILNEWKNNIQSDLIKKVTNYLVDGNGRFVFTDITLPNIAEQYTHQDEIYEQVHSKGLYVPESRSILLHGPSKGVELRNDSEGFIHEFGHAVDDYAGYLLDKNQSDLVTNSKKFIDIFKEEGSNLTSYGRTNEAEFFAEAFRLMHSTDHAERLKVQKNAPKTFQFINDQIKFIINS
BoNT A protease: blocks Botulinum neurotoxin A light chain protease. multiplex microsphere protease substrate cleavage, flow cytometry. inhibition, % at 10 µM. hit rate 0.17% among 360,000. AID 588499; note: plate controls were buffer without enzyme for full effect and enzyme alone for no effect
Numbers without * were called inactive; ? = inconclusive; . = no result shown. Hits are enriched below; roughly 3.6% of the tested compounds scored in any of these assays. Cut-off read from the data, not from the text of the source, unless noted: active = inhibition above about 30%; inconclusive = no clear call, values can overlap the other calls; inactive = below that.

SMILES	Bead autofluor	BoNT F protease	BJeLR lethal	SARS 3CLpro inh	Anthrax LF prot	BoNT A protease
COc1cc2c(cc1OC)C(NNC(=O)c1ccc(Br)o1)=NC(C)(C)C2	5485	1	-9	0	0	1
COc1cccc(/C=N/NC(=O)CN2CC(c3ccccc3)CC2=O)c1O (configuration not stated)	2015	-5	-14	-3	4	0
Cc1ccc(NC(=O)CCc2c(C)nc3ncnn3c2C)cc1	8994	-3	-30	1	-5	0
CCCn1c(N)c(Sc2ccccc2)c(=O)n(CCC)c1=O	19729*	-1	11	-2	-1	-1
O=C(CCCn1c(=S)[nH]c2ccccc2c1=O)NC1CCCC1	16938*	-5	-4	4	0	-2
O=C(CC1SC2=NCCN2C1=O)Nc1ccc(Br)cc1 (configuration not stated)	21829*	-2	-2	2	0	-4
Cc1ccc2nc(C(F)(F)F)c(C#N)c(N)c2c1	23566*	0	12	-1	-1	?
C/C(Cn1cnc([N+](=O)[O-])n1)=N\NC(=O)c1cccc(F)c1	4265	36*	-1	0	0	0
COc1ccc(N2CCN(C(=O)c3ccc(NC(=O)C4=CSCCO4)cc3)CC2)cc1	6137	0	-4	-4	-2	-1
CCn1c(SCC(=O)Nc2ccccc2)nnc1-c1ccc(S(=O)(=O)N2CCOCC2)cc1	9473	0	-1	2	-8	0
O=C(c1ccco1)N1CCCSC1=Nc1ccccc1	21959*	-3	1	-3	-2	-1
CCNc1nc(CC)nc2c1oc1ccccc12	21864*	5	-4	-4	-10	4
CCn1c(SCC(=O)NC2CCCC2)nnc1C(C)C	3629	11	4	-2	7	5
COC(=O)c1nn(-c2ccc(OC)cc2)c(=O)cc1Oc1cccc(Cl)c1	20164*	-4	1	-3	0	?
COC(C/C=C\C(=O)COCc1ccccc1)OC	.	.	9	.	.	.
O=C(CN(Cc1ccccc1)S(=O)(=O)c1ccc(Br)cc1)NCc1ccco1	23735*	-9	9	-2	-7	-5
COc1ccc(Nc2nc3ccccc3nc2NS(=O)(=O)c2cccs2)c(OC)c1	4658	-7	11	3	-4	0
CCCC(=O)Nc1ccc(C(=O)N/N=C/c2cccnc2)cc1	23205*	-1	-1	1	0	?
COc1cc(/C=C2\SC(=S)N(NC(=O)c3ccccc3O)C2=O)ccc1O	3937	1	3	3	11	4
Cc1cccc(NC(=O)CN(C)S(=O)(=O)c2ccc(Br)cc2)n1	17225*	-4	0	3	-4	?
Cc1ccc(Oc2nsnc2N2CCOCC2)cc1	20142*	-6	-1	7	-1	-1
CCC(=O)N1CCC1(C)C(=O)Nc1cccc2cccnc12 (configuration not stated)	3494	7	.	.	-6	0
COC(=O)c1[nH]c2c(c1C)C(=O)CC(c1cccs1)C2 (configuration not stated)	2532	-3	51*	-6	-1	0
COC(=O)C1C/C(=N/NS(=O)(=O)c2ccc(C)cc2)CS1 (configuration not stated)	5756	-1	4	-1	1	1
CC(=O)NCCn1c(C)cc2ccccc21	5295	2	-4	.	21	8
SMILES	Bead autofluor	BoNT F protease	BJeLR lethal	SARS 3CLpro inh	Anthrax LF prot	BoNT A protease
CCOC(=O)C1=C(C)NC(=O)NC1c1ccc(Cl)cc1Cl (configuration not stated)	20836*	2	0	2	-8	3
Cc1cccc(NC(=O)CCNC(=O)c2ccc(Br)cc2)c1C	2976	-6	-7	2	-2	1
Cc1cccc(C)c1NC(=O)Cn1c(=O)n(CCC(=O)NCc2ccco2)c(=O)c2sccc21	20666*	-4	-3	-4	-3	-2
COc1ccc(S(=O)(=O)O/N=C2\CCSc3ccc(C)cc32)cc1	21946*	-9	1	-6	-1	-7
Cc1ccc(C(=O)COC(=O)CNC(=O)c2ccco2)cc1	20040*	-2	-3	-1	1	-1
C(=C\c1ccc2ccccc2n1)/c1ccccc1	5292	0	20	4	-2	0
N#CCSc1nnc(-c2ccc(S(=O)(=O)N3CCOCC3)cc2)n1CC1CCCO1 (configuration not stated)	22267*	-6	-1	0	-6	?
Cc1nnc(SCC(=O)c2ccc(S(=O)(=O)N3CCOCC3)cc2)n1-c1ccccc1	24041*	-6	4	1	-2	?
O=C(CC(C(=O)O)N1CCOCC1)Nc1ccc(Cl)cc1 (configuration not stated)	19713*	2	0	-4	0	1
CC(C)(C(=O)c1ccccc1)/[N+]([O-])=C/c1ccccc1	23931*	0	-8	-2	-1	-1
Cc1nnc(SCC(=O)N2CCCc3ccccc32)[nH]c1=O	16177*	0	1	2	-2	1
O=C(c1cnc2ccc(Cl)cc2c1Cl)N1CCOCC1	4329	-3	-5	3	-2	-1
Oc1ccccc1N=Cc1c(O)ccc2oc3c(c12)CCCC3	4357	1	-8	2	-10	1
CCc1ccc(-c2nc(CN3CCC(C(=O)NCc4ccccc4OC)CC3)c(C)o2)cc1	25156*	-2	-2	6	1	?
CSc1ccccc1NC(=O)COc1ccc(S(=O)(=O)N2CCCC2)cc1	22225*	-6	-2	2	0	-3
Cc1ccc(Cn2ccc(NC(=O)c3cc(-c4ccc(Cl)cc4)on3)n2)cc1	15942	1	4	-6	-4	?
COc1ccc(CNC(=O)CN2C(=O)NC(C)(c3cccc(Br)c3)C2=O)cc1 (configuration not stated)	3901	28	0	-1	8	-1
O=C(OCCN1CCN(c2ncc(C(F)(F)F)cc2Cl)CC1)c1ccc(Cl)cc1	2795	-5	-6	3	-1	0
CCc1nnc(NC(=O)CSc2nnc(CNc3ccc(F)cc3)n2C2CCCCC2)s1	16238*	0	-13	3	-5	0
CSc1ncc(Cl)c(C(=O)Nc2nnc(SC)s2)n1	4499	10	1	1	-2	1
CCCNC(=O)N(C)C[C@H]1Oc2ncc(Br)cc2C(=O)N([C@H](C)CO)C[C@H]1C	3605	-6	.	.	1	0
Cn1c(=O)c2c(nc(NNC(=O)C(F)(F)F)n2C)n(C)c1=O	5364	-5	14	-3	-3	-1
COC(=O)c1ccc(OCCn2cnc3ccccc3c2=O)cc1	19676*	-1	1	-9	-1	-1

Screens (PubChem BioAssay)
